The text below walks through data of ChEMBL document CHEMBL3988442, “University of Dundee, Small-Polar-MMV Screening Library” (2021).

Assay [1] concerns the target T1, Aspartate--tRNA(Asp/Asn) ligase (Mycobacterium tuberculosis (strain ATCC 25618 / H37Rv)) (UniProt P9WFW3). Further: in the data most compounds retested in dose-response had high values.
T1 sequence (whole entry): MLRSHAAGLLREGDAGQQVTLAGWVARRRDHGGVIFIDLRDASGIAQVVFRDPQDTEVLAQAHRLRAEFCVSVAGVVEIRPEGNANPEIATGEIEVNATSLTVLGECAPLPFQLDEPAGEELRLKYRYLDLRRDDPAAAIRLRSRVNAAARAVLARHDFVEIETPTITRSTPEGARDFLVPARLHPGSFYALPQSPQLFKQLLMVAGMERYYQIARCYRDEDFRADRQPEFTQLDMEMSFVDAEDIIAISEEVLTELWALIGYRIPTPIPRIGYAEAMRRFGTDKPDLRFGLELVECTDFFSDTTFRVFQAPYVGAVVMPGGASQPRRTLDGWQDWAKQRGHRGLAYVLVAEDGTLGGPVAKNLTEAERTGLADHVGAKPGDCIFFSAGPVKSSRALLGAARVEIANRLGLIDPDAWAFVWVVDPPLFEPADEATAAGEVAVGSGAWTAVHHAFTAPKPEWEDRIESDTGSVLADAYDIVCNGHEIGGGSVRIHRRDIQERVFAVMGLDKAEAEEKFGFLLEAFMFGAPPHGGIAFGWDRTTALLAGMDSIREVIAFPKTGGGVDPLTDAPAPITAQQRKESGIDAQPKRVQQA
As to the kind of experiment: Assay for Asp RNA synthetase-1 from Mycobacterium tuberculosis. It is filed as functional. Further details: scale not given: direction of the effect not stated beside the values. The conditions noted are these: 30 µM.

The target of assay [2] is Shiga toxin 2 (Escherichia coli O157:H7) (UniProt P09385+P09386). The assay is described as follows: E. coli 0.157:H7 Shiga Toxin SOP - stx2 screening assay. It is filed as functional. Set-up: scale not given: direction of the effect not stated beside the values. The following applies: 30 µM.

Regarding `CC(C(=O)N1CCN(c2ccccc2Cl)CC1)n1cncn1` (stereo unspecified), the Percent Effect in assay [1] is -1.38%; in assay [2], -19.8%.
On to `NC(=O)c1cc(NC(=O)N2CCCCCC2)ccc1F`, for which the Percent Effect in assay [1] is 1.17%; in assay [2] it was -21.4%.
For the compound `CCN1CCN(CC(O)c2ccc(F)cc2)CC1` (stereo unspecified), the Percent Effect in assay [1] is -6.48%; in assay [2], 19.4%.
In the case of `CC(C)(C)n1cc(C(=O)N2CCN(Cc3ccsc3)CC2)cn1`, the Percent Effect in assay [1] was -3.48%; in assay [2], 30.7%.
In the case of `CCn1ncc(CN2CCc3c(nc(-c4cccnc4)[nH]c3=O)C2)c1C`, the figures for the Percent Effect in assay [1] and in assay [2] were -5.25% and -14.2%, respectively.
As for `Cc1cc(C)n(-c2cncc(NCCNC(=O)CC3CCCC3)n2)n1`, the values for the Percent Effect in assay [1] and in assay [2] were 0.268% and -15.9%, respectively.
As to `Cc1nc(CNC(=O)NCCc2ccc(N(C)C)cc2)cs1`, the Percent Effect worked out at 6.93% in assay [1] and 16.6% in assay [2].
Regarding `CCSCC(C)NCc1nncn1C1CCCCC1` (stereo unspecified), the Percent Effect turned out to be 1.39% in assay [1] and 13.1% in assay [2].
As for `COc1ccc2c(c1)CCN(CCC(=O)O)CC2`, the Percent Effect is 3.94% in assay [1] and -33.8% in assay [2].
Consider `CC(C)C1CN(c2ncc(F)cn2)CCC(=O)N1Cc1ccc(F)cc1` (stereo unspecified), for which the figures for the Percent Effect in assay [1] and in assay [2] were 1.56% and -4.93%, respectively.
The matching figures for `CCn1cc(CN2CCCN(C(=O)c3sccc3C#N)CC2)cn1`: 0.257% and -4.04%.
In the case of `Cn1ccnc1CN1CCOCC(Cc2ccccn2)C1` (stereo unspecified), the figures for the Percent Effect in assay [1] and in assay [2] were -1.22% and 17.1%, respectively.
Consider `COC(=O)c1cccn1C1CCN(CC(=O)NC2CCCCC2)CC1`, for which the Percent Effect in assay [1] was -1.64%; in assay [2] it was 1.4%.
With `Cc1ccc(N2CCCC(NCc3nc(C)c(C)o3)C2)nn1` (stereo unspecified), the Percent Effect in assay [1] is -0.975%; in assay [2], -14.9%.
For `CCn1c(CN2CCCN(C(=O)OC)CC2)nc2c(F)cccc21`, in that order: -0.656% and 36.3%.
On to `CN1CC(=O)N(c2cccc(F)c2)CC12CCN(S(C)(=O)=O)C2` (stereo unspecified), for which the Percent Effect in assay [1] is -0.565%; in assay [2], 8.46%.
Take `Cc1n[nH]c(C2CN(C(=O)c3ccco3)CCO2)n1` (stereo unspecified): the Percent Effect amounted to 2.88% in assay [1] and 5.26% in assay [2].
For `CCOC(=O)NC(CNC(=O)CCc1ccccn1)CC(C)C` (stereo unspecified), the Percent Effect was 1.17% in assay [1] and 0.307% in assay [2].
